Hits are enriched below; roughly 7.3% of the tested compounds scored in any of these assays.
ELG1 genotox: qHTS screen for small molecules that induce genotoxicity in human embryonic kidney (HEK293T) cells expressing luciferase-tagged ELG1. Potency, µM (highest dose often 46 µM), inactives show at the highest dose activity change, positive = activation, usual class: activators. HEK293T ELG1-luciferase reporter, luminescence, 16 h. hit rate 1.3% among 330,000. AID 504466, 2011; further: % of control where 0% means no effect; nearly all actives have a fitted effect of over 60% in size
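ELG1-luciferase HEK293T cells, 2,000/well; compound pinned in; 16 hr, 37 °C, 5% CO2; ONE-Glo, 30 min RT; luminescence on CCD imager.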
FLuc counter: qHTS profiling assay for firefly luciferase inhibitor/activator using purifed enzyme and Km concentrations of substrates (counterscreen for miR-21 project). Luciferin 4-monooxygenase (Photinus pyralis), P08659. purified FLuc, Km substrates, luminescence inhibition. Potency, µM (doses to about 57.5 µM), inactives show at the highest dose activity change, negative = inhibition, actives largely listed as inhibitors. hit rate 6.9% among 360,000. AID 588342, 2011;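 further: plate controls were vehicle for no effect and reference inhibitor for full effect; nearly all actives have a fitted effect of over 55% in size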
Target sequence (P08659 whole entry, looked up): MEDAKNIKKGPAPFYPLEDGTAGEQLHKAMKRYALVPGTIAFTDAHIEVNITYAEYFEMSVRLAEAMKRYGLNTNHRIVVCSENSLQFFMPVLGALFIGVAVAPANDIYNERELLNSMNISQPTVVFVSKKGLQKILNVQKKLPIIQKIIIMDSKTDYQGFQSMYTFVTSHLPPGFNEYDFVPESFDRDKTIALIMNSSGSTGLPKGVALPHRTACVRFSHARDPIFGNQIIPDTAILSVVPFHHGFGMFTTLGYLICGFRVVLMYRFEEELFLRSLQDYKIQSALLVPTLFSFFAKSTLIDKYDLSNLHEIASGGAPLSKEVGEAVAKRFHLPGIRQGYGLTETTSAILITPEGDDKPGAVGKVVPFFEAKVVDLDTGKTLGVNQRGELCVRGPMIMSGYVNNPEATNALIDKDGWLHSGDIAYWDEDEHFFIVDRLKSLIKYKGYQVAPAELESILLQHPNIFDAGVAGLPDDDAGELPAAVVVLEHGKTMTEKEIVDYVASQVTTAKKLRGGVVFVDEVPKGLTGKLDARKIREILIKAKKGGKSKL
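Biochemical qHTS of compounds, final roughly 60 µM downward over six points, against 10 nM purified firefly luciferase using Km concentrations of substrates (10 uM D-luciferin, 10 uM ATP) in Tris acetate pH 7.5 buffer; luminescence output.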
NPC1 promoter act: qHTS Assay for NPC1 Promoter Activators; Huh7 NPC1 promoter luciferase reporter, 24 h; Potency, µM (highest dose often 9.22 µM), for inactives: top-dose activation, actives largely listed as activators; hit rate 2.4% among 320,000; further: % of control where 0% means no effect; nearly all actives have a fitted effect of over 60% in size
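Stably transfected Huh7 (NPC1 promoter→luciferase), 1500 cells/well in Opti-MEM + 10% FBS, 2 h settle, then compound 24 h at 37 °C. Luminescence after 10 min with Amplite reagent.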
SMN2 splice enh: qHTS Assay for Enhancers of SMN2 Splice Variant Expression; HEK293 SMN2-luciferase splicing reporter, luminescence, 30-36 h; Potency, µM (top dose mostly 46.1 µM), for the others: top-dose activity change, positive = activation, usual class: activators; hit rate 2.8% among 210,000; further: % of control where 0% means no effect; nearly all actives have a fitted effect of over 55% in size
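HEK293 cells carry an SMN2 minigene-luciferase reporter in which exon 7 inclusion puts luciferase in frame. Cells were seeded at 2000 cells/well, attached for 10-12 hours, then exposed to compounds for 30-36 hours at 37C before ONE-Glo luminescence.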
KinaseGlo FLuc: Counterscreen for Luciferase (Kinase-Glo TM) Inhibition; Luciferin 4-monooxygenase (Photuris pensylvanica), Q27757; Potency, µM (top dose mostly 38.3 µM), for inactives: at the highest dose activity change, negative = inhibition, hits mostly inhibitors; hit rate 0.28% among 200,000; Kinase-Glo luciferase, ATP luminescence, 8 min; AID 1379, 2008; further: on the % scale 0 is the no-effect control and ±100 the full control effect; nearly all actives have a fitted effect of over 60% in size
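Compounds were added to a substrate mix at pH 7.2 (50 mM imidazole, 10 uM ATP, within the enzyme's linear range), followed by Kinase-Glo detection reagent; luminescence was measured after 8 minutes at ambient temperature.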
Rab9 promoter act: qHTS Assay for Rab9 Promoter Activators | Potency, µM (highest dose often 9.22 µM), for the others: at the highest dose activation, negative = inhibition, hits mostly activators | AID 485297, 2010 | hit rate 2.8% among 320,000 | Huh7 Rab9 promoter-luciferase reporter, luminescence, 24 h; further: % of control where 0% means no effect; nearly all actives have a fitted effect of over 60% in size
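Cell-based reporter: Huh7 stable for Rab9 promoter-driven luciferase, plated in reduced-serum medium with 10% FBS at 1500 cells/well, compound-treated 24 h at 37 °C, luminescence read after 10 min reagent.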
Numbers without * were called inactive; ? = inconclusive; nt = not tested or not shown; [ ] = remark or other dose. The call rests on the fitted dose curve; in most records, active means well fitted curve in the direction sought with a large enough effect; inconclusive means small, poorly fitted or top-dose-only effect, or another doubt; inactive means no such curve, though single readings can be large; an effect the other way counts as inactive or inconclusive. Potency means the concentration at half of the fitted maximal effect.

SMILES	ELG1 genotox	FLuc counter	NPC1 promoter act	SMN2 splice enh	KinaseGlo FLuc	Rab9 promoter act
CN(C)/C=N/C(=S)Nc1ccc(Cl)cc1Cl	21µM*	19µM*	?	?	-6%	?
CCN(C(=O)Cn1nc(Cc2ccncc2)c2ccccc2c1=O)c1cccc(Cl)c1	nt	3%	nt	8%	nt	nt
Cc1c(O)ccc(/C=N/Nc2nc(-c3cccnc3)nc3ccccc23)c1O	12%	3.4µM*	18%	nt	nt	25%
Cc1cccc(C)c1Nc1oc(-c2ccccc2)nc1-c1ccccc1F	nt	nt	nt	29%	-4%	nt
CCCc1cc(=O)[nH]c(N/N=C/C=C\c2ccccc2)n1	-5%	-15%	-2%	-16%	4%	7%
COc1ccc(/C=N/Nc2nc(NCc3ccco3)nc(Nc3ccc(OC)cc3)n2)cc1	-6%	?	-2%	-11%	-1%	-7%
CSc1nc2ccc(NC(=O)c3ccco3)cc2s1	8.2µM*	9.5µM*	2.8µM*	nt	nt	2.5µM*
CCOC(=O)N1CCN(S(=O)(=O)c2ccc(C(=O)Nc3nnc(C4CC4)o3)cc2)CC1	-3%	3%	-5%	-70%	3%	2%
CCOc1cccc2sc(N3CCN(C(=O)c4ccc5c(c4)CCCC5)CC3)nc12	nt	-19%	nt	nt	nt	nt
O=C(Nc1cc(-c2ccccc2)[nH]n1)c1ccccc1	?	4.8µM*	0.56µM*	nt	nt	0.63µM*
Oc1ccc(-c2csc(-c3ccccc3)n2)cc1O	?	15µM*	18%	?	5%	-1%
COc1ccc(-c2noc(-c3ccccc3C(=O)Nc3cccnc3)n2)cc1	-9%	13µM*	16%	5%	0%	29%
C/C(=N\NC(=O)c1ccccn1)c1ccc(Cl)cc1	?	2.4µM*	0.79µM*	nt	nt	0.56µM*
Cc1nnc2n(-c3ccccc3)c(=O)c3c4c(sc3n12)CC(C)CC4 (stereo not given)	-2%	2%	-6%	22µM*	0%	-7%
O=C(Cn1cc(C(=O)c2ccncc2)c(=O)c2cc(F)ccc21)Nc1ccc(Cl)cc1	nt	6%	nt	nt	nt	nt
CCCCOc1ccc(-n2nc(C)cc2C)nn1	18%	17µM*	?	-13%	-3%	?
COc1ccc(N2CCN(C(CNS(=O)(=O)c3ccc(OC)c(C)c3)c3ccco3)CC2)cc1 (stereo not given)	nt	-7%	nt	nt	nt	nt
CNC(=O)Cn1c(=O)c2cccn2c2ccc(F)cc21	nt	1%	nt	nt	nt	nt
O=C(COC(=O)c1cc(Cl)ccc1O)NCCNC(=O)COC(=O)c1cc(Cl)ccc1O	5%	2%	-4%	nt	nt	-5%
CCOc1c(OC(C)=O)ccc(/C=C/c2ccc3cccc(OC(C)=O)c3n2)c1[N+](=O)[O-]	-3%	?	?	24%	-1%	?
CN=c1scc(C)n1/N=C/c1ccc(O)c(O)c1O	?	1.5µM*	2%	-1%	?	17%
COC(=O)c1cc(-c2ccc(C)cc2)c2c(=O)n(C)c(=O)n(C)c2n1	nt	2%	nt	-2%	nt	nt
COc1ccc(CNC(=O)CN2N=C(c3ccccc3)CCC2=O)c(OC)c1	nt	2%	nt	nt	nt	nt
Cc1cccc(-n2ncc3c(N4CCC(C)CC4)ncnc32)c1	?	1.9µM*	1.1µM*	2.5µM*	11%	0.89µM*
Cc1ccc(C(=O)Nn2cnc3ccccc3c2=O)cc1C	?	13µM*	3.2µM*	nt	nt	2.5µM*
Fc1ccc(-n2nnc(-c3ccccc3Br)n2)cc1	-4%	4%	0%	nt	nt	0%
CN(C)CCCN(C(=O)c1cccs1)c1nc(-c2ccccc2)cs1	?	-1%	-5%	7.9µM*	-1%	-1%

Bioassay records from PubChem.
